Sampled rows, rich in hits. Any-hit rate of the full collection: about 5.9%.
RORgamma inh – inhibitors of mouse ROR gamma transcriptional activity; P51450; Drosophila S2 Gal4-RORgamma UAS-luciferase reporter, 20 h; Potency, µM (series often up to 53.6 µM), for the others: at the top dose activity change, negative = inhibition, most hits filed as inhibitors; 5.4% of 310,000 active; AID 2551; also: potency is read from the fitted curve at half-maximal effect; nearly all actives have a fitted effect of over 60% in size
Target sequence (P51450 whole entry, looked up, the tested form may be a part): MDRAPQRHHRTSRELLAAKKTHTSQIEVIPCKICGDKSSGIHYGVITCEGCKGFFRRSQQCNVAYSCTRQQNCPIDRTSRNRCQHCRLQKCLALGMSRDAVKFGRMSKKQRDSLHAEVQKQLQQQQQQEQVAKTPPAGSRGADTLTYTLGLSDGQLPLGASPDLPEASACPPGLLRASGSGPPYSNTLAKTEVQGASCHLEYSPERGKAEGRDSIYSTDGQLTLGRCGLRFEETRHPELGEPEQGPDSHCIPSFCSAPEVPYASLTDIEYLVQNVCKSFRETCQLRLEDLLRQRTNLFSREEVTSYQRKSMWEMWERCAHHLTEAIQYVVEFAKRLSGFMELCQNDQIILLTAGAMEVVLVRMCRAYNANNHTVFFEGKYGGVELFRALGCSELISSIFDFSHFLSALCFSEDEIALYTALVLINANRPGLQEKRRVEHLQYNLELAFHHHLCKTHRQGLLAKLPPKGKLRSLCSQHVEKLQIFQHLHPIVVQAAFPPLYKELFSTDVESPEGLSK
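Drosophila Schneider cells stably carrying a metallothionein-driven Gal4 DBD–ROR gamma fusion and a UAS-Photinus luciferase reporter were exposed to compound for 1 hr, then induced with copper sulfate (700 uM final) for 20 hr at ambient temperature before luminescence reading.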
GALK inh – inhibitors of human galactokinase; Potency, µM (highest dose often 57.5 µM), inactives show at the highest dose activity change, negative = inhibition, actives largely listed as inhibitors; 0.007% of 270,000 active; Purified GALK, Kinase-Glo residual ATP luminescence; P51570; also: potency is read from the fitted curve at half-maximal effect
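ATP-depletion format; final 35 uM ATP, 100 uM D-galactose, 5 nM enzyme; pH 8.0 HEPES/Mg2+ buffer; 60 min RT; luminescence read 10 min after detection reagent.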
rTrxR1 inhibitor – rat TrxR1 inhibition. AID 588453. O89049. 1% of 390,000 active. recombinant rTrxR1, NADPH fluorescence consumption, selenite substrate. Potency, µM (doses to about 114 µM), without a hit: top-dose activity change, negative = inhibition, hits mostly inhibitors; also: potency is read from the fitted curve at half-maximal effect; nearly all actives have a fitted effect of over 65% in size
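Rat TrxR1 (90 nM in the dispensed reagent) was pre-reduced with 400 uM NADPH for 5 min at room temperature, then incubated with compound for 15 min. After 400 uM selenite was added, NADPH fluorescence (Ex 340/Em 450 nm) was followed for 8 min.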
TrxR1 substrate – is turned over as a substrate by rat TrxR1; AID 588456; O89049; purified TrxR1 substrate turnover, NADPH consumption readout; Potency, µM (series often up to 114 µM), for the others: at the top dose activity change, negative = substrate turnover; 0.01% of 390,000 active; also: potency is read from the fitted curve at half-maximal effect; nearly all actives have a fitted effect of over 50% in size
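Rat TrxR1, dispensed at 90 nM, was prereduced with 400 uM NADPH (final) for 5 min at ~22 deg C, then incubated with compound 15 min before 400 uM selenite. A first-read NADPH fluorescence drop versus no-compound background flagged substrates.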
Gal4-VP16 FLuc – counter-screen for ROR gamma inhibitors: Gal4-VP16 reporter; 3.5% of 310,000 active; Potency, µM (highest dose often 53.6 µM), inactives show at the top dose activity, negative = inhibition, actives largely listed as inhibitors; Drosophila S2 Gal4-VP16 UAS-luciferase, luminescence, 20 h;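 also: Gal4-VP16 expression switched on by copper sulfate through the metallothionein promoter; potency is read from the fitted curve at half-maximal effect; nearly all actives have a fitted effect of over 50% in size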
FBPA coupling cs – coupling enzyme interference in Giardia aldolase counter-screen | coupling enzyme system counterscreen, AmpLite Red fluorescence | activity change, negative = inhibition, % at 58.2 µM, hits read low | 0.67% of 290,000 active; in the data active = activity change below about -30%
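Counterscreen lacking aldolase: glyceraldehyde-3-phosphate coupling-enzyme reagent preincubated 10 min at RT with compound (at 57.5 uM final), then substrate/coupling system with AmpLite Red added; fluorescence read at 525/598 nm after 20 min RT.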
* marks the source's active call; other numbers are inactive results; ? = inconclusive; / = no result given; [ ] = another dose, or the depositor's remark. Unless noted, calls follow the shape of the dose curve; as a rule, active = well fitted curve in the direction sought with a large enough effect; inconclusive = small, poorly fitted or top-dose-only effect, or another doubt; inactive = no such curve, though single readings can be large; an effect the other way counts as inactive or inconclusive. % is scaled to controls: 0 for no effect and ±100 for the full control effect.

SMILES	RORgamma inh	GALK inh	rTrxR1 inhibitor	TrxR1 substrate	Gal4-VP16 FLuc	FBPA coupling cs
O=C1/C(=C\c2ccc(Cl)cc2)CCC1CNc1ccc(Cl)cc1 (stereo not given)	/	/	7.9µM*	2%	/	/
CCOc1ccc(N/C=C/C(=O)c2ccc3ccccc3c2)c([N+](=O)[O-])c1	-4%	-1%	9%	-8%	-10%	0
CCn1c(-c2csc3c2CCCC3)n[nH]c1=S	4µM*	-1%	-25%	-2%	4.5µM*	2
Cc1ccc(/C=N/N=C2/NC(=O)C(CC(=O)Nc3ccccc3)S2)o1 (stereo not given)	11µM*	-1%	6%	-4%	-5%[10 µM]	-2
Clc1ccc(-c2ccccc2)cn1	/	/	5%	0%	/	/
CCC1C(=O)N=C(SCC(=O)NC2CCCCC2)NC1=O (stereo not given)	4%	0%	7%	0%	5%	-1
O=C1OCCC1Sc1nc2cc(Cl)ccc2n1Cc1ccccc1 (stereo not given)	13µM*	2%	-2%[57.1 µM]	5%[57.1 µM]	?	1
Cc1cccc(NC(=O)Cn2cnc3c(cnn3-c3ccc(F)cc3)c2=O)c1C	-39%	1%	6%	-2%	-6%	-2
CCNc1c(C(=O)O)ccc2c1C(=O)c1ccccc1C2=O	?	5%	-24%	-15%	13µM*	-13
CC1=C(/C=C/C(C)=C/C=C/C(C)=C\C(=O)O)C(C)(C)CCC1	-28%	/	35µM*	3%[57.1 µM]	-12%	7
CCC(=O)N(CCC(c1ccccc1)c1ccc2c(c1)OCO2)Cc1ccc(OC(C)C)cc1 (stereo not given)	/	/	18%	0%	/	/
Cc1ccccc1OCCCN1C(=O)C(=O)c2cccc(C)c21	35µM*	-3%	5%	-8%	11µM*	-14
CC(C)CNC(=O)C1CCN(c2ccc(S(=O)(=O)N3CCOCC3)cc2Cl)CC1	22%	2%	6%	3%	-1%	0
O=C(N/N=C/C=C/c1ccccc1)c1ccncc1	2.8µM*	-2%	-13%	-10%	7.1µM*	0
CC(C)COc1ccc(C(=O)Nc2ccc(N3CCOCC3)cc2N2CCOCC2)cc1	-23%	-1%	-5%	-7%	-12%	-5
Cc1ccc(C(c2nnnn2C(C)(C)C)N2CCC(C)CC2)cc1 (stereo not given)	?	-4%	-6%	-4%	-16%	2
CCOC(=S)SCC(=O)N1CCc2cc(OC)c(OC)cc2C1C1C(=O)CC(C)(C)CC1=O (stereo not given)	-10%	2%	-3%[57.1 µM]	10%[57.1 µM]	-1%	0
O=C(CSc1nc2ccccc2s1)NNC(=O)Nc1ccc(Cl)c(Cl)c1	?	-1%	0%	-1%	27%[0.365 µM]	0
O=S(=O)(Nc1cccc(CCc2ccccn2)c1)c1ccc2ccccc2c1	7.9µM*	-3%	-8%	-13%	2.5µM*	0
CC1(C(=O)NC(=S)NNC(=O)c2ccncc2)CCCCC1	5µM*	-2%	-33%	-13%	13µM*	-8
Cc1noc(/C=C/c2cccnc2)c1[N+](=O)[O-]	10µM*	0%	?	-9%	16µM*	1
CNC(=O)N(O)C1N(/N=C/c2cc(Br)ccc2O)C(=S)SC1(C)C (stereo not given)	16µM*	2%	5%[57.1 µM]	-10%	?	0
C/C(=N\NC(=O)CSCc1ccc([N+](=O)[O-])cc1)c1ccccc1O	0.32µM*	0%	8%	-2%	2µM*	-1
O=c1[nH]c2cc(Cl)ccc2n1-c1ccccc1	15%	-2%	-1%	3%	-3%	0
COc1ccc(-c2c(C)nn3c(N4CCC(C(=O)NCCN(C)C)CC4)cc(C)nc23)cc1OC	-27%	-2%	-4%[57.1 µM]	5%[57.1 µM]	-1%	0
SMILES	RORgamma inh	GALK inh	rTrxR1 inhibitor	TrxR1 substrate	Gal4-VP16 FLuc	FBPA coupling cs
COCC(=O)Nc1cc(C)cn(Cc2ccccc2Cl)c1=O	-16%[1.91 µM]	3%	12%[57.1 µM]	-8%	-3%	-12
CN1CCN(c2nc(-c3ccco3)cc(C(F)(F)F)n2)CC1	-33%	-3%	26%	2%	-2%	-2
COc1cc(CNCc2ccccn2)ccc1OCc1c(Cl)cccc1Cl	14µM*	-1%	-6%[57.1 µM]	-5%[57.1 µM]	20µM*	1
COc1cc(C(=O)N/N=C(\C)c2ccc3c(c2)OCO3)cc(OC)c1OC	-23%	-1%	7%[57.1 µM]	2%[57.1 µM]	-6%	5
Cn1c(-c2ccccc2)cnc1SCC(=O)N1CCCCC1	5µM*	-1%	12%[57.1 µM]	6%	8.9µM*	5
O=C(CCC(=O)c1ccc(Oc2ccccc2)cc1)Nc1ccc(Cl)cc1Cl	-1%	/	18%	8%	0%	6
c1ccc(-c2c[nH]c3[n+]2CCCCC3)cc1	22µM*	2%	15%[57.1 µM]	7%[57.1 µM]	?	1
CC(C)OC(=O)CSc1nc2cccnc2n1-c1ccc(F)cc1	0%	-1%	-18%	-14%	-7%	2
O=C(COc1ccc(Cl)cc1)Nc1cccc(S(=O)(=O)NCc2ccco2)c1	/	/	-22%	-8%	/	/
COCCn1c(SCC#N)nnc1-c1ccccc1	-14%	1%	33%	6%	-17%	-1
O=C(c1ccco1)N1CCN(c2ncnc3c2[nH]c2ccc(Cl)cc23)CC1	3%	/	/	/	14µM*	3
COCCCNC(=O)CSc1nc2c(sc3ccccc32)c(=O)n1CCCC(=O)NCC1CCCO1 (stereo not given)	6%	2%	13%[57.1 µM]	-5%[57.1 µM]	3%	0
O=C1ON=C(c2ccccc2)/C1=C/c1ccc(O)cc1	?	-6%	14µM*	-1%	?	0
CN(CCc1cn[nH]c1)Cc1nc(C(c2ccccc2)c2ccccc2)no1	10µM*	1%	8%[57.1 µM]	-3%[57.1 µM]	?	-3
O=c1oc2ccccc2cc1-c1cn2cccnc2n1	?	0%	-12%	65%	?	-1
Cc1[nH]nc(-c2ccc(OCc3cnn(-c4ccccc4)c3)cc2O)c1Oc1ccccc1F	6.3µM*	3%	-6%[57.1 µM]	2%[57.1 µM]	10µM*	1
Cc1ccc([N+](=O)[O-])c2cccnc12	-14%	4%	-23%	-13%	3%	-1
CCOc1ccc(-c2nc3ccccc3c(=O)o2)cc1	-39%	4%	-6%[57.1 µM]	54%[57.1 µM]	?	-3
CCN(Cc1ccccc1)S(=O)(=O)c1ccc(OC)cc1	122%	6%	17%	-8%	-28%	3
